PubChem BioAssay AID1159580 (chemical genetic matrix, 2015)
Hit rate of the full screen: of about 5,500 compounds, about 2,000 (36%) were called active. Not shown: some 18% with an inconclusive outcome. Rule as the data show it: active = normalized growth mostly below about 0.91 (no sharp cut-off); inconclusive = no clear call, values can overlap the other calls; inactive = mostly above about 0.92. Some of the results follow.

Assay: chemical genetic growth profiling, strain panel (AID 1159580);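 also: tested at 20 µM; growth read once vehicle control cultures reached saturation at 30 °C; 1 = growth at the plate median or of vehicle wells; lower values mean less growth of the strain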
Details: S. cerevisiae deletion strains, growth OD
[1] = locus YDL101C, strain DUN1, active compounds read low
[2] = locus YHR030C, strain SLT2, active compounds read low
[3] = locus YAL013W, strain DEP1, active compounds read low
[4] = locus YBR229C, strain ROT2, active compounds read low
[5] = locus YCL061C, strain MRC1, active compounds read low
[6] = locus YDR150W, strain NUM1, active compounds read low
[7] = locus YEL061C, strain CIN8, active compounds read low
[8] = locus YGR078C, strain PAC10, active compounds read low
[9] = locus YGR229C, strain SMI1, active compounds read low
[10] = locus YHR087W, strain rtc3, active compounds read low
[11] = locus YJR043C, strain POL32, active compounds read low
[12] = locus YJR075W, strain HOC1, active compounds read low
[13] = locus YLR039C, strain RIC1, active compounds read low
[14] = locus YLR058C, strain SHM2 (second series), active compounds read low
[15] = locus YLR085C, strain ARP6, active compounds read low
[16] = locus YLR262C, strain YPT6, active compounds read low
[17] = locus YML094W, strain GIM5, active compounds read low
[18] = locus YMR219W, strain ESC1, active compounds read low
[19] = locus YMR263W, strain SAP30, active compounds read low
[20] = locus YNL153C, strain GIM3, active compounds read low
[21] = locus YNL298W, strain CLA4 (second series), active compounds read low
[22] = locus YNL322C, strain KRE1, active compounds read low
[23] = locus YNR030W, strain Alg12, active compounds read low
[24] = locus YOL006C, strain TOP1, active compounds read low
[25] = locus YPL055C, strain LGE1, active compounds read low
[26] = locus YPL241C, strain CIN2, active compounds read low
[27] = locus YPR135W, strain CTF4, active compounds read low

Measured: normalized growth

CN(C)/C=C/C(=O)c1ccc(C#Cc2ccccc2)cc1
inactive: locus YAR019C, strain CDC15, active compounds read low 0.982 | locus YBL105C, strain PKC1, active compounds read low 0.986 | locus YBR135W, strain CKS1, active compounds read low 0.967 | locus YBR136W, strain MEC1, active compounds read low 0.984 | locus YBR160W, strain CDC28, active compounds read low 0.97 | locus YDL017W, strain CDC7, active compounds read low 0.977 | locus YDL028C, strain MPS1, active compounds read low 0.98 | [1] 0.982 | locus YDL108W, strain KIN28, active compounds read low 0.986 | locus YDL132W, strain cdc53, active compounds read low 0.968 | locus YDL214C, strain PRR2, active compounds read low 0.987 | locus YDR052C, strain DBF4, active compounds read low 0.974 | locus YDR054C, strain cdc34, active compounds read low 0.975 | locus YDR226W, strain ADK1, active compounds read low 0.972 | locus YDR477W, strain SNF1, active compounds read low 0.958 | locus YER123W, strain YCK3, active compounds read low 0.955 | locus YER133W, strain GLC7, active compounds read low 0.981 | locus YFL009W, strain cdc4, active compounds read low 0.965 | locus YFL029C, strain CAK1, active compounds read low 0.976 | locus YFR003C, strain YPI1, active compounds read low 0.993 | locus YFR019W, strain FAB1, active compounds read low 0.981 | locus YFR028C, strain CDC14, active compounds read low 0.98 | locus YGR040W, strain KSS1, active compounds read low 0.967 | locus YGR052W, strain FMP48, active compounds read low 1.08 | locus YGR092W, strain DBF2, active compounds read low 1.01 | [2] 0.874 | locus YHR079C, strain IRE1, active compounds read low 0.99 | locus YHR082C, strain KSP1, active compounds read low 1.05 | locus YHR205W, strain SCH9, active compounds read low 0.987 | locus YIL147C, strain SLN1, active compounds read low 0.982 | locus YJL095W, strain BCK1, active compounds read low 0.935 | locus YJL128C, strain PBS2, active compounds read low 0.953 | locus YJL157C, strain FAR1, active compounds read low 0.989 | locus YJR016C, strain ILV3, active compounds read low 0.974 | locus YJR066W, strain TOR1 (second series), active compounds read low 0.934 | locus YJR066W, strain TOR1, active compounds read low 0.94 | locus YKL048C, strain ELM1, active compounds read low 0.979 | locus YKL067W, strain YNK1, active compounds read low 0.974 | locus YKL101W, strain HSL1, active compounds read low 0.986 | locus YKL193C, strain SDS22, active compounds read low 0.976 | locus YKL203C, strain TOR2, active compounds read low 1 | locus YLR113W, strain HOG1, active compounds read low 0.972 | locus YLR133W, strain CKI1, active compounds read low 0.987 | locus YLR403W, strain SFP1, active compounds read low 0.97 | locus YML070W, strain DAK1, active compounds read low 0.967 | locus YMR001C, strain CDC5, active compounds read low 0.984 | locus YMR205C, strain PFK2 (second series), active compounds read low 0.994 | locus YMR277W, strain FCP1, active compounds read low 0.973 | locus YNL006W, strain LST8, active compounds read low 0.962 | locus YNL020C, strain ARK1, active compounds read low 0.992 | locus YNL161W, strain CBK1, active compounds read low 0.965 | locus YNL183C, strain NPR1, active compounds read low 0.939 | locus YNL207W, strain RIO2, active compounds read low 0.985 | locus YNL222W, strain SSU72, active compounds read low 0.972 | locus YNL307C, strain MCK1 (second series), active compounds read low 0.994 | locus YOL078W, strain AVO1, active compounds read low 0.98 | locus YOL136C, strain PFK27, active compounds read low 0.976 | locus YOR061W, strain CKA2, active compounds read low 0.979 | locus YOR119C, strain RIO1, active compounds read low 1.04 | locus YOR231W, strain MKK1, active compounds read low 0.931 | locus YOR329C, strain SCD5, active compounds read low 0.98 | locus YPL031C, strain PHO85, active compounds read low 0.968 | locus YPL153C, strain RAD53, active compounds read low 0.939 | locus YPL204W, strain HRR25, active compounds read low 0.94 | locus YPL209C, strain IPL1, active compounds read low 0.981 | locus YPL256C, strain CLN2, active compounds read low 0.98 | locus YPR025C, strain CCL1, active compounds read low 0.977 | locus YPR106W, strain ISR1, active compounds read low 0.985 | locus YPR111W, strain DBF20, active compounds read low 0.97 | strain NNK1, active compounds read low 0.982 | strain TSCII, active compounds read low 0.969

COC(=O)c1ccc(C#Cc2ccccc2)o1
inactive: [6] 0.834 | [9] 0.961 | [14] 0.992 | locus YNL128W, strain TEP1, active compounds read low 0.927 | [22] 0.972
active: [3] 0.9 | [4] 0.884 | [5] 0.771 | [1] 0.846 | locus YDL134C, strain PPH21, active compounds read low 0.589 | [7] 0.713 | [8] 0.89 | [2] 0.323 | [10] 0.902 | locus YJL187C, strain SWE1, active compounds read low 0.913 | [11] 0.822 | [12] 0.875 | locus YKL190W, strain CNB1, active compounds read low 0.731 | [13] 0.55 | [15] 0.325 | [16] 0.584 | [17] 0.787 | [18] 0.88 | [19] 0.904 | [20] 0.815 | [21] 0.654 | [23] 0.793 | [24] 0.349 | [25] 0.767 | [26] 0.678 | [27] 0.457

COC(=O)c1ccc(S(=O)(=O)NCc2ccccc2)n1C
inactive: [3] 1.01 | [4] 1.03 | [5] 1.02 | [1] 1.02 | [6] 1.03 | [7] 1.06 | [8] 1.02 | [9] 1.02 | [2] 1.09 | [10] 0.995 | [11] 1.06 | [12] 1.05 | [13] 1.02 | [14] 1.03 | [15] 1.04 | [16] 1.08 | [17] 1.01 | [18] 1.01 | [19] 1.01 | locus YMR307W, strain GAS1, active compounds read low 1.1 | [20] 1.05 | [21] 1.03 | [22] 1.01 | [23] 1.04 | [24] 1.07 | [25] 0.991 | [26] 1.01 | [27] 1.15
